Laboratory results as given in PubChem BioAssay AID1626 (SRMLSC, 2009).
About 2,000 (0.91%) of roughly 220,000 compounds were called active. Roughly 2% stayed inconclusive and do not appear here. No stated cut-off is given here; in the data, inconclusive means inhibition above about 80% without an active follow-up result; inactive means below that; test concentration not stated here. Not all results are given here. Measured potencies and affinities stand elsewhere.

Assay: M. tuberculosis H37Rv growth inhibitors, H37Rv strain (AID 1626);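 further: bacteria incubated seven days before Alamar blue readout; 0% = bacteria only wells and 100% = bacteria with antibiotic wells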
Details: stronger effect = higher value, concentration not given here

Compound | inhibition
COC(=O)CSc1nc2c(c(-c3ccc(O)cc3)c1C#N)CCCC2 | -6.65% (inactive)
Cc1ccccc1NC(=O)CSc1nc2c(c(-c3ccco3)c1C#N)CCCC2 | -3.31% (inactive)
COc1cccc(NC(=O)CSc2nc3c(c(-c4ccco4)c2C#N)CCCC3)c1 | -2.62% (inactive)
COC(=O)CSc1nc(-c2ccc(C)cc2)c2c(c1C#N)CCCC2 | 72.2% (inactive)
COc1ccc(-c2c(C#N)c(SCC(N)=O)nc3c2CCCC3)cc1 | 2.47% (inactive)
CCSc1nc2c(c(-c3ccc(C)o3)c1C#N)CCCC2 | 2.67% (inactive)
N#Cc1c(SCC(=O)O)nc(-c2ccccc2)c2c1CCCC2 | -9.5% (inactive)
Cc1ccc(-c2c(C#N)c(N)nc3c2CCCC3)o1 | -11.1% (inactive)
O=C(O)c1ccc(-c2noc(-c3cccc(F)c3)n2)cc1 | -9.57% (inactive)
COc1ccc2[nH]c(=O)c(CN(CCCN3CCOCC3)C(=O)NCc3ccccc3)cc2c1 | 6.13% (inactive)
COc1cc(NC(=O)CSc2nnc(Cn3nnc4ccccc43)n2C)cc(OC)c1 | 3.53% (inactive)
CCCCN(C)CCC(=O)Nc1ccc(OC)cc1OC | -13.6% (inactive)
Cc1ccccc1Nc1cc(C(=O)NCC2CCCO2)c2ccccc2n1 (configuration not stated) | 5.9% (inactive)
CCOC(=O)N1CCN(C(=S)Nc2cccc(C)c2)CC1 | -4.85% (inactive)
COc1ccc(C(=O)Nc2ccc(NC(=O)c3cccs3)cc2)cc1Cl | -14.7% (inactive)
CC(=O)Nc1ccc(C(=O)N/N=C/c2ccc(F)cc2)cc1 | 7.2% (inactive)
Cc1ccsc1C(C(=O)NC1CCCCC1)N(C(=O)c1csnn1)C1CC1 (configuration not stated) | -8.93% (inactive)
COC(=O)CSc1nc(-c2ccccc2)nc2ccccc12 | 5.34% (inactive)
COC(=O)CSc1cnc2ccccc2n1 | -1.39% (inactive)
Cc1ccc(-n2c(C)nn(CCOc3ccccc3)c2=O)cc1 | 6.33% (inactive)
CN(C)C(/C=C/Nc1cccc([N+](=O)[O-])c1)=C(C#N)C#N | -7.29% (inactive)
CCN(CC)c1nc(Oc2ccc(=O)[nH]n2)nc(N2CCOCC2)n1 | 0.81% (inactive)
Cc1ccccc1NC(=O)NC(C)(C)CC(C)(C)C | -4.38% (inactive)
COc1cccc(C(C(=O)NC(C)(C)C)N(CC(C)C)C(=O)CCC(=O)Nc2cc(C)on2)c1OC (configuration not stated) | -4.52% (inactive)
O=C(c1ccc(NC2=NC3CS(=O)(=O)CC3S2)cc1)N1CCN(C(=O)c2ccco2)CC1 (configuration not stated) | -2.98% (inactive)

Compound | inhibition
Cc1ccc(-n2cc(CN3CCC(CO)(Cc4ccccc4)CC3)cn2)cc1 | 0.885% (inactive)
OCC1(Cc2cccc(C(F)(F)F)c2)CCN(Cc2cc(F)cc(F)c2)CC1 | 1.35% (inactive)
O=C(CCN1C(=O)c2ccccc2C1=O)C1=NN[C@@H]2C(=O)N(c3ccc4c(c3)OCO4)C(=O)[C@H]12 | -4.07% (inactive)
COc1ccc(CN(CC2CCCO2)C(=O)c2cc3sccc3n2C)c(OC)c1 (configuration not stated) | -12% (inactive)
CC1(C)Cc2c(sc3c2c(=O)n(-c2cccc(Cl)c2)c(=O)n3CC(N)=O)CO1 | -12.2% (inactive)
CCOC(=O)C1=CN(Cc2ccc(OC)cc2)C=C(C(=O)OCC)C1c1cccs1 | -0.52% (inactive)
Cc1cc(Nc2ccc(C)c(Cl)c2)nc(N2CCOCC2)n1 | 12.8% (inactive)
Cc1cc(C(=O)Nc2ccc3c(c2)OCCO3)c2ccccc2n1 | -3.31% (inactive)
O=C(Nc1ccc2c(c1)OCCO2)c1ccccc1F | 6.75% (inactive)
O=C(Nc1ccc2oc(-c3ccccc3Cl)nc2c1)c1ncn[nH]1 | 6.26% (inactive)
Cc1[nH]nc(NNC(=O)c2ccccc2)c1[N+](=O)[O-] | -6.74% (inactive)
O=C1NC(=O)N(c2ccccc2)C(=O)/C1=C/C=C/c1ccco1 | -5.19% (inactive)
O=C1NC(=O)N(c2ccccc2)C(=O)/C1=C\C=C\c1ccccc1 | -3.04% (inactive)
CN1C(=O)OC2(C)CCc3ccccc3C12C (configuration not stated) | -7.1% (inactive)
Cc1cc(C)n(-c2nc(N(C)C)nc(N(C)C)n2)n1 | -2.29% (inactive)
Cc1cc(C)n(-c2nc(Nc3ccccc3)nc(-n3nc(C)cc3C)n2)n1 | -2.93% (inactive)
CC(=O)c1nnn(-c2nc(N)nc(N(c3ccccc3)c3ccccc3)n2)c1C | 3% (inactive)
CNc1nc(C)nc(-n2nc(C)cc2C)n1 | 6.41% (inactive)
Cc1cc(NCCO)nc(-n2nc(C)cc2C)n1 | 8.23% (inactive)
Cc1cc(C)n(-c2nc(C)nc(N)n2)n1 | -4.82% (inactive)
Cc1ccccc1Nc1nc(N)nc(CCl)n1 | 77.4% (inactive)
CC(C)Nc1nc(NC(C)C)nc(Nn2cnnc2)n1 | -7.25% (inactive)
CCC1CCc2c(sc(NC(=O)C3c4ccccc4Oc4ccccc43)c2C(N)=O)C1 (configuration not stated) | 5.29% (inactive)
O=C(NC(=S)NCC1CCCO1)c1ccc(Cl)cc1 (configuration not stated) | 2.47% (inactive)
O=C(NCc1ccccc1)c1onc(CSc2ccccc2)c1C(=O)NCC1CC1 | -10.4% (inactive)

Compound | inhibition
CC(C)c1nnc(NC(=O)CSc2nnc(-c3ccco3)o2)s1 | -0.02% (inactive)
O=C(Cn1c(=O)n(-c2ccccc2)c(=O)c2sccc21)NCc1ccccc1 | -8% (inactive)
CN(C)S(=O)(=O)c1cccc(C(=O)NCC2CCCO2)c1 (configuration not stated) | 4.28% (inactive)
CC(=O)c1c(C)[nH]c(C(=O)NCc2cccc(Cl)c2)c1C | -6.84% (inactive)
Cc1nnc(Sc2cc(C(=O)NCc3ccco3)c3ccccc3n2)s1 | 0.09% (inactive)
CC(C)Nc1nc(-c2ccccc2)nc(-n2ccnc2)n1 | 8.64% (inactive)
CCCCNc1nc(-c2ccccc2)nc(-n2ccnc2)n1 | 1.24% (inactive)
Cc1cc(C)n(-c2nnc(NC(C)(C)C)nn2)n1 | -8.78% (inactive)
Cc1cc(C)n(-c2nnc(NCc3ccc(Cl)cc3)nn2)n1 | 8.99% (inactive)
Cc1sc2nc(CN3CCCC3)nc(N3CCN(C(=O)c4ccco4)CC3)c2c1C | -1.07% (inactive)
Cc1ccccc1CC1(CO)CCCN(Cc2ccc(C#CC(C)(C)O)cc2)C1 (configuration not stated) | 8.42% (inactive)
COc1cccc(CN2CCC(C(=O)N3CCN(c4ccccc4F)CC3)CC2)c1 | -8.97% (inactive)
CCOC(=O)c1cccc(NC(=O)N[C@@H](C)C(=O)OC)c1 | -9.35% (inactive)
COc1ccc(-c2cn(-c3ccc(Br)cc3)c3[n+]2CCS3)cc1 | 5.88% (inactive)
CC(=O)c1ccc(-n2cc(-c3ccc(C(C)(C)C)cc3)[n+]3c2SCCC3)cc1 | 40.7% (inactive)
N#Cc1c(/N=C/C=C/c2ccccc2)sc2c1CCCC2 | -4.34% (inactive)
Cc1cccc(OCC2=NS(=O)(=O)c3ccccc3N2)c1 | -21.3% (inactive)
CCCCOC(=O)c1ccc(NC(=O)CSc2nncn2C)cc1 | 53.2% (inactive)
Cn1nnnc1SCC(=O)Nc1ccccc1-c1ccccc1 | 36.5% (inactive)
COc1ccc(NC(=O)CSc2nnnn2C)cc1 | -5.32% (inactive)
Cn1nnnc1SCC(=O)Nc1ccc(Oc2ccccc2)cc1 | 57.4% (inactive)
CCOC(=O)c1ccc(NC(=O)CSc2nnnn2CCCO)cc1 | 68.7% (inactive)
Cc1cc(C)nc(SCC(=O)Nc2nc(-c3ccccc3)c(-c3ccccc3)o2)n1 | 5.45% (inactive)
CCOC(=O)c1oc2ccc(S(=O)(=O)Nc3ccc4c(c3)n(C)c(=O)n4C)cc2c1C | -1.98% (inactive)
O=C1CCCC2=C1C(c1ccsc1)CC(=O)N2c1ccccc1F (configuration not stated) | -5.2% (inactive)

Compound | inhibition
CCN(CC)CCCNC(=O)c1ccccc1C | -9.77% (inactive)
O=C(c1ccccc1)N1CCC2(CC1)OCCO2 | -4.39% (inactive)
CCN=C1SC(C(=O)Nc2cccc(Cl)c2)CC(=O)N1CC (configuration not stated) | 2.07% (inactive)
O=C(c1cc2nc(-c3ccccc3)cc(-c3ccccc3)n2n1)N1CCCC1 | -3% (inactive)
CN1CCN(C(=O)c2cc3nc(-c4ccccc4)cc(-c4ccccc4)n3n2)CC1 | 4.38% (inactive)
CCCCn1c(=O)c(CCC(=O)OCC(=O)NC(=O)NCCC(C)C)nc2ccccc21 | -5.41% (inactive)
On1nnc2ccc(C(F)(F)F)cc21 | 0.915% (inactive)
S=C1NC2=C(CCCC2)C2(CCCCC2)N1 | 3.82% (inactive)
Cc1cccc(C)c1OCc1nc2ccccc2[nH]1 | -5.31% (inactive)
N=c1n(CCN2CCCCC2)c2ccccc2n1CC(O)c1ccc(Cl)c(Cl)c1 (configuration not stated) | 57.5% (inactive)
N=c1n(CCN2CCOCC2)c2ccccc2n1CC(=O)c1ccc(Cl)c(Cl)c1 | 17.4% (inactive)
N#C/C(=C\c1ccc(OC(=O)c2cccs2)cc1)c1nc2ccccc2[nH]1 | 28.1% (inactive)
N#C/C(=C\c1ccc(OC(=O)c2ccc(Br)s2)cc1)c1nc2ccccc2[nH]1 | 66.1% (inactive)
Cc1ccc2nc(/C(C#N)=C/c3ccc(-c4cccc([N+](=O)[O-])c4)o3)[nH]c2c1 | 1.74% (inactive)
Cc1ccc2nc(/C(C#N)=C\c3cc(O)ccc3[N+](=O)[O-])[nH]c2c1 | -7.37% (inactive)
CN(Cc1nc(Cc2cccc(C(F)(F)F)c2)no1)C1CC(C)(C)NC(C)(C)C1 | 4.06% (inactive)
COc1ccc(C(=O)NCC(=O)OCC(=O)NCCC2=CCCCC2)cc1 | 1.25% (inactive)
CCN(CC)S(=O)(=O)c1ccc(-c2nnc(SCC(N)=O)n2CC)cc1 | -3.31% (inactive)
CSc1ncc(CO)n1Cc1ccccc1 | -4.14% (inactive)
O=C(O)c1ccc(CS(=O)(=O)Cc2ccccc2F)o1 | -18.6% (inactive)
COc1ccc(-c2[nH]ncc2CN2CCCN(c3ccccc3)CC2)c(F)c1 | -1.64% (inactive)
COc1ccc(-c2[nH]ncc2CN2CCN(c3ccc(F)cc3)CC2)cc1 | -12.3% (inactive)
